Luc counter = Kinase-Glo luciferase inhibition (counter-screen). Q27757. Kinase-Glo luciferase, ATP luminescence, 8 min. Potency, µM (highest dose often 38.3 µM), usual class: inhibitors. actives 0.28% (n = 200,000). AID 1379; further: nearly all actives have a fitted effect of over 60% in size
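Luminescence was the read-out, taken after 8-minute incubation at ambient temperature. Luciferase turned over luciferin with 10 uM ATP in imidazole pH 7.2 buffer containing KCl, MgCl2, Tween 20 and BSA.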
VP16 counter = Gal4-VP16 reporter inhibition counter-screen. Drosophila S2 Gal4-VP16 UAS-luciferase, luminescence, 20 h. Potency, µM (highest dose often 53.6 µM), most hits filed as inhibitors. actives 3.5% (n = 310,000);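 further: Gal4-VP16 expression switched on by copper sulfate through the metallothionein promoter; nearly all actives have a fitted effect of over 50% in size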
RORgamma inh = inhibitors of mouse ROR gamma transcriptional activity. P51450. Drosophila S2 Gal4-RORgamma UAS-luciferase reporter, 20 h. Potency, µM (highest dose often 53.6 µM), usual class: inhibitors. actives 5.4% (n = 310,000). AID 2551; further: nearly all actives have a fitted effect of over 60% in size
Target sequence (P51450 whole entry, looked up, the tested form may be a part): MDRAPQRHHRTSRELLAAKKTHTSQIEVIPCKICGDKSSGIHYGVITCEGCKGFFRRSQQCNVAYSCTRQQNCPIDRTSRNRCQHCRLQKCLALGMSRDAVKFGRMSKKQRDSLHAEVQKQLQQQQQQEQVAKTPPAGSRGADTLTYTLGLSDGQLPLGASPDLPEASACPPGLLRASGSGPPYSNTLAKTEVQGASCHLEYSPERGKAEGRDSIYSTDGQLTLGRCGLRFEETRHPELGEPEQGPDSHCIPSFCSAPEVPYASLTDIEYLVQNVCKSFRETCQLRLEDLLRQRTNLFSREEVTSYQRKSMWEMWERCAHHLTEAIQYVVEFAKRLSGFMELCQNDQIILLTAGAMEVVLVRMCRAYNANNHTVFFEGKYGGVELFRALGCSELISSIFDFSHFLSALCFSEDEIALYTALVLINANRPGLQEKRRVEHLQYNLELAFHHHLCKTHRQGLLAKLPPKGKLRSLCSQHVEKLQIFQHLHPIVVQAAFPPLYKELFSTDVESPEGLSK
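Stably transfected Drosophila Schneider cells are the test system, with ROR gamma fused to Gal4 and luciferase under UAS control; luminescence is read after 20 hr of 700 uM copper sulfate induction at ambient temperature.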
A number is an active result; – = inactive; ? = inconclusive; · = no result given; [ ] = remark or other dose. An excerpt weighted towards active compounds, which were near 6.4% of everything screened. The call rests on the fitted dose curve; in most records, active means well fitted curve in the direction sought with a large enough effect; inconclusive means small, poorly fitted or top-dose-only effect, or another doubt; inactive means no such curve, though single readings can be large; an effect the other way counts as inactive or inconclusive.

SMILES	Luc counter	VP16 counter	RORgamma inh
Cc1cc(Nc2ccccc2)n(-c2nc3ccccc3[nH]2)n1	–	3.5µM	1.6µM
CC(=O)N(C1CC(C)C(C#N)(C#N)C1(C#N)C#N)N(C)C (stereo not drawn)	–	–[10 µM]	7.94µM
CC1CCN(C(=O)Cn2nnc(-c3ccc([N+](=O)[O-])cc3)n2)CC1	·	–	?
CCOC(=O)Nc1ccc(C)cc1Br	–	–	–
COc1ccc(-c2cnn3c(N)c(S(=O)(=O)c4ccccc4)cnc23)cc1	–	5.62µM	2.82µM
Cc1cc2nc(-c3ccc(SCc4ccccn4)nc3)[nH]c2cc1C	–	–	–
CCn1nc(C(=O)OCC(=O)N2CC(=O)Nc3ccccc32)c2ccccc2c1=O	–	–	–
CC1(C)CCC[C@@](C)([C@H]2CC[C@]3(C)[C@@H]2[C@H](O)C[C@@H]2[C@@]4(C)CC[C@H](O)C(C)(C)[C@@H]4[C@@H](O)C[C@]23C)O1	–	–	?
CC(C)Oc1cccc(C(=O)NC(=S)Nc2ccccc2N2CCOCC2)c1	·	5.6µM	5.6µM
CC(C)Cn1c(N)c(C=O)c(=O)[nH]c1=O	–	–	–
CCc1ccc(/C=N/NC(=O)c2cc(C3CC3)nc3ccc(Br)cc23)s1	–	1.6µM	2.2µM
O=C(O)CCCC(=O)Nc1nc2n(n1)C(c1ccc(F)cc1)CC(c1ccc(Cl)cc1)N2 (stereo not drawn)	–	–	–
CCOc1ccc(-n2c(-c3ccccc3)c[n+]3c2CCCCC3)cc1	–	3.55µM	?
COCCOCCn1c(/C=C/c2ccccc2)nc2ccccc21	?	?	11.2µM
C=CCOc1ccc(/C=N/NC(C)=O)cc1OCC	–	–	–
CCN1CCN(c2ccc(NC(=O)COc3ccc([N+](=O)[O-])cc3)cc2)CC1	·	–	?
CC(C)OC(=O)C1Cc2ccccc2CN1S(=O)(=O)c1cccs1 (stereo not drawn)	·	–	–
Cc1ccc(O)c(/C=N/NC(=O)CN2CCCC2)c1	·	?	13µM
Cn1c(/C=N/c2nc3ccccc3[nH]2)nc2ccccc21	–	?	18µM
O=c1c2ccccc2[nH]c(=S)n1-c1cccc(S(=O)(=O)N2CCCC2)c1	·	?	3.16µM
CC1=C(C(=O)OCc2ccc3c(c2)OCO3)C(c2cccc([N+](=O)[O-])c2)NC(=O)N1 (stereo not drawn)	–	–	–
COc1ccc(C(=O)CC(=O)C(=O)Nc2cc(Cl)c(OC)cc2OC)cc1	–	–	?
S=C(NCCCN1CCOCC1)Nc1ccc(Cl)cc1Cl	–	–	–
CSCC[C@H](NC(=O)[C@H](CCCN=C(N)N)NC(=O)[C@@H]1CCCN1C(=O)[C@H](Cc1ccccc1)NC(=O)[C@H](C)NC(=O)[C@H](CC(C)C)NC(=O)[C@H](Cc1ccc(O)cc1)NC(=O)[C@H](CC(N)=O)NC(=O)[C@@H](N)CCSC)C(N)=O	·	–	–
CS/C(N)=N/N=C/c1c(O)ccc2ccccc12	·	7.1µM	0.89µM
SMILES	Luc counter	VP16 counter	RORgamma inh
NNC(=O)c1ccc(CSc2cccc3cccnc23)cc1	–	–	?
COc1cc(OC)cc(C(=O)NNC(=O)C(=O)Nc2cc(OC)c(Cl)cc2OC)c1	·	–	7.9µM
C=CCOc1c(Cl)cc(C(=S)N2CCCC2)cc1OCC	·	?	12.6µM
FC(F)(F)c1ccc(/C=N/NC(=S)NC2CCCCC2)cc1	–	4.47µM	0.631µM
O=C(O)[C@@H]1CCCN1Cc1ccc2c(c1)OCO2	–[7.66 µM]	·	·
O=C(CSc1ccc2nnc(-c3ccccn3)n2n1)Nc1ccccc1F	·	–	–
OC1CCN(C(=S)Nc2ccc(Nc3ccccc3)cc2)CC1	–	–[10 µM]	–
Cc1cc(=O)[nH]c(SCC(=O)Nc2nc(-c3ccccc3)c(-c3ccccc3)o2)n1	–	–	–
CCCN(CCC)Cc1c(C(=O)N/N=C/c2cccs2)nnn1-c1nonc1N	·	?	12.6µM
Cc1ccc(NN2C(=O)C=C(c3ccccc3)C2=O)cc1	–	5.01µM	3.55µM
CCOc1ncccc1C(=O)OCC(=O)Nc1ccc(-c2nc3ccc(C)cc3s2)cc1	–	?	0.4µM
CCCOc1ccc(/C=N/Nc2ccccn2)cc1OC	–	–	–
COc1cc(C)c(NC(=S)Nc2cccc(Cl)c2)cc1OC	–	–	?
CC(=O)c1cccc(CN2CCN(C(C)C)C(CCO)C2)c1 (stereo not drawn)	·	–	–
COc1ccc(/C=C/C(=O)Oc2cccc(/C=N/NC(=O)c3cccc(F)c3)c2)cc1	–	?	?
Cn1cc(C(=O)Nc2ccc(C#N)cc2)c2ccccc2c1=O	·	–	?
COCCCNC(=S)NNC(=S)Nc1ccccc1	·	–	?
COc1cc(/C=N/NC(=O)C2COc3ccccc3O2)cc(OC)c1OC (stereo not drawn)	–	–	–
COC(=O)N1C(=O)[C@@](c2ccccc2)(C2CCCC2)N1C(=O)OC	·	–	11µM
CCOC(=O)c1cnc(-n2nc(C)cc2C)nc1NNc1nc(-c2ccccc2)cc(-c2ccccc2)n1	–	0.71µM	0.79µM
Cc1cc(/C=C\c2ccc3cc(N(C)C)ccc3[n+]2C)c(C)n1-c1ccccc1	–	2.8µM	–[2.98 µM]
CCn1c(=O)c2sccc2n2c(CCCC(=O)NCCc3ccc(S(N)(=O)=O)cc3)nnc12	·	–	–
COc1ccc2c(c1)CCC/C2=N/OC(=O)c1ccccc1OC	–	–	–
O=C(Nc1ccc(NS(=O)(=O)c2ccccc2)cc1)c1ccc(Cl)cc1	·	–	–
O=C(Nc1ccccc1N1CCCCC1)c1cccc(OC(F)F)c1	·	–	–
SMILES	Luc counter	VP16 counter	RORgamma inh
Cc1noc(C)c1CSCC(=O)N(C)CC(=O)Nc1ccc(Cl)cc1	·	–	–
COc1cccc(NC(=S)N2CCC(N(C)CC3CCCO3)CC2)c1 (stereo not drawn)	–	–	–
O=C1/C(=C/c2cccs2)SC(=S)N1CCC(=O)N1CCCCC1CCO (stereo not drawn)	·	11µM	?
COC(=O)C1=C(C)N(Cc2ccccc2)C(=S)N[C@H]1c1ccc(Br)cc1	·	12.6µM	3.55µM
C=C(C)CNC(=S)N/N=C/c1ccco1	·	3.2µM	0.56µM
C#CCOc1c(Cl)cc(/C=C2/C(=O)ON=C2C)cc1OC	·	–	–
NS(=O)(=O)c1ccc(Sc2ccccn2)c([N+](=O)[O-])c1	·	–	–
CCOC(=O)c1c(NC(=S)Nc2ccccc2)sc2c1CC(C)(C)SC2	–	4µM	2.8µM
COC(=O)c1c(C)[nH]c(C(=O)/C=C/c2ccc(C)cc2)c1C	·	3.98µM	0.316µM
COCCNC(=O)Cn1cnc2c(cnn2-c2ccc(C)cc2)c1=O	·	–	–
Oc1ccc(/C=N/Nc2ccccc2)cc1	–	–	–
NC(N)=NCCC[C@H](N)C(=O)NCC(=O)N[C@@H](CC(=O)O)C(=O)N[C@@H](CO)C(=O)O	·	–	–
O=C(CCCN1C(=O)c2ccccc2C1=O)Nc1ccccc1	·	–	–
Cc1ccc(-c2nn(-c3ccccc3)cc2CO)cc1	·	–	–
COc1cccc(NC(=S)N(Cc2ccc(C(=O)O)cc2)Cc2ccc(OC)c(OC)c2)c1	·	–	–
O=C(CCNc1ccc(Br)cc1)c1cccc([N+](=O)[O-])c1	–	–	?
CCNc1ncc2nc(-c3ccc(F)cc3)c(=O)n(Cc3ccc(F)cc3)c2n1	·	–	–
COc1ccc(CNC(=O)c2ccc(Cn3nc(C)cc3C)o2)cc1	·	–	–
Cc1ccc(S(=O)(=O)Cn2nnnc2C(C(C)C)N2CCC(O)CC2)cc1 (stereo not drawn)	·	–	–
O=C(CCN1C(=O)/C(=C\c2ccccc2)SC1=S)N1CCCCC1	·	–	–

High-throughput results: PubChem, National Center for Advancing Translational Sciences (NCATS)
